The source of these data is PubChem BioAssay AID743446 (Broad Institute, 2014).

Measured potencies and affinities stand elsewhere. A number with no mark means an inactive call. The rule behind the calls is not given here.

This assay can be described thus: viability loss in HEK293 cells – cell-based, plate reader, cherry-picked samples, cytotoxicity control, dose response (AID 743446). The note with it: hits give low values; at 26 µM unless noted.
`C[C@H](CO)N1C[C@H](C)[C@@H](CN(C)CC2CCOCC2)Oc2ncc(Br)cc2C1=O`: the max activity is 4.11%.
For the compound `c1ccc(-n2ncc3c(N4CCCCC4)ncnc32)cc1`, the max activity was -13.3% [at 3 µM].
As for `O=C(CN1C(=O)c2ccccc2S1(=O)=O)c1ccccc1F`, the max activity is 74.6%.
As for `COc1ccc(-c2noc(CCC(=O)N3CCN(c4ccc(Cl)cc4)CC3)n2)cc1`, the max activity was 26.2% [at 12 µM].
